Calls of active or inactive are those of the source. Where a call stands in place of a potency, no number is given. Unless noted, the call rests on the fitted dose curve; in most records, active means well fitted curve in the direction sought with a large enough effect in the repeat runs; inconclusive means weak or mixed curves; inactive means no such curve, though single readings can be large; an effect the other way counts as inactive or inconclusive.
Columns and labels:
[1] = qHTS assay to test for compound auto fluorescence at 535 nm (green) in HEK293 cells (AID 720680)
[2] = qHTS assay to test for compound auto fluorescence at 460 nm (blue) in HEK293 cell free culture (AID 720681)
Summary of the method: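 Test compounds were pinned into cell-free culture medium (DMEM with 10% FBS) and fluorescence was read directly at Ex/Em 405/460 nm. Signals were expressed as fluorescence equivalents of triamterene, with DMSO vehicle as control.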

[3] = qHTS assay to test for compound auto fluorescence at 535 nm (green) in HEK293 cell free culture (AID 720682)
Summary of the method: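 Green-channel intensity (Ex/Em 485/535 nm) was recorded from compound-treated wells containing only DMEM with 10% FBS. Fluorescein provided the equivalency standard.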

[4] = qHTS assay to test for compound auto fluorescence at 590 nm (red) in HEK293 cell free culture (AID 720683)
Summary of the method: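 Tox21 10K library compounds were pinned into cell-free DMEM with 10% FBS and fluorescence was read at excitation 540 nm. Activity is expressed as Rose Bengal sodium equivalency.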

[5] = qHTS assay to test for compound auto fluorescence at 590 nm (red) in HepG2 cell free culture (AID 720684)
Summary of the method: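 Readout: intrinsic compound fluorescence at 590 nm emission after 540 nm excitation, scaled to Rose Bengal sodium. Matrix was cell-free MEM with 10% FBS; DMSO vehicle wells served as control.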

[6] = qHTS assay to test for compound auto fluorescence at 460 nm (blue) in HepG2 cell free culture (AID 720685)
Summary of the method: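 Cell-free plates of MEM plus 10% FBS received 23 nL compound or DMSO vehicle; blue-channel (405/460 nm) intensity scored against triamterene as reference fluorophore.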

[7] = qHTS assay to test for compound auto fluorescence at 535 nm (green) in HepG2 cell free culture (AID 720686)
[8] = qHTS assay to test for compound auto fluorescence at 460 nm (blue) in HepG2 cells (AID 720687)
Summary of the method: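 Cells (2,000/well in MEM with 10% FBS) attached overnight at 37 C, then were exposed to compound or DMSO for 1 hr at 37 C, 5% CO2. Fluorescence read at Ex/Em 405/460 nm, expressed as triamterene-equivalent signal.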

[9] = molecular target: Glucocorticoid receptor (Homo sapiens) (UniProt P04150); test: qHTS assay to identify small molecule agonists of the glucocorticoid receptor (GR) signaling pathway (AID 720691; active means well fitted activation curve with a large enough effect in the signal ratio in the repeat runs, not every such curve was filed as active; inconclusive means weak or mixed curves, or effect the other way; inactive means no such curve, though single readings can be large or run the other way; the % refers to the signal ratio; further: potency means the concentration at half of the fitted maximal effect); details: GR-bla HeLa, beta-lactamase reporter ratio, 18 h; activation: at 62.4 µM (top of the series)
Sequence of Glucocorticoid receptor (Homo sapiens) (P04150 whole entry, looked up): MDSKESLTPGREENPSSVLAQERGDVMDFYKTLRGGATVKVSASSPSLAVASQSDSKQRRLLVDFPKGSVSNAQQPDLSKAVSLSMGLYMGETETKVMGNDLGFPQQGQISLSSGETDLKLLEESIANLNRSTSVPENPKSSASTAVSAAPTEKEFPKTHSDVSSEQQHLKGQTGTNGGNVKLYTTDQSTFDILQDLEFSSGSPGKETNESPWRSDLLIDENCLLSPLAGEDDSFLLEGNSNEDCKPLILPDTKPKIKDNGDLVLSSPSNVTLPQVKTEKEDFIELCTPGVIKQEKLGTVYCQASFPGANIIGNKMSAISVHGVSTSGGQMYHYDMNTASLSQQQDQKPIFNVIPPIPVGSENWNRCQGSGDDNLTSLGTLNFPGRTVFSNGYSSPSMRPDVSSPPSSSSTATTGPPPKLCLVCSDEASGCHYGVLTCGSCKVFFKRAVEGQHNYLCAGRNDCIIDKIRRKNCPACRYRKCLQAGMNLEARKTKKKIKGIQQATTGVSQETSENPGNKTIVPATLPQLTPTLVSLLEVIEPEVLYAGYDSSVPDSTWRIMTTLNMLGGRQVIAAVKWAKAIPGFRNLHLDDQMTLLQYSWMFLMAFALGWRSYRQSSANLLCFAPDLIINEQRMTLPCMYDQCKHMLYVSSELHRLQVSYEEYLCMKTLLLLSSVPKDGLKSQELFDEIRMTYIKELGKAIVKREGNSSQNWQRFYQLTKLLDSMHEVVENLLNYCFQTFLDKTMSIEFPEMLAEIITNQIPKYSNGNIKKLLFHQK
Summary of the method: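 Agonist-mode qHTS in HeLa cells stably expressing a glucocorticoid-response-element beta-lactamase reporter. Fluorescence intensity read with FRET substrate (2 h, room temperature) after 18 h compound treatment at 37 C.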

[10] = qHTS assay to identify small molecule antagonists of the glucocorticoid receptor (GR) signaling pathway - cell viability counter screen (AID 720693); further: nearly all actives have a fitted effect of over 55% in size
[11] = qHTS assay for identifying genotoxic compounds that show differential cytotoxicity against isogenic chicken DT40 cell lines with known DNA damage response pathways - wild type cell line (AID 743012); further: nearly all actives have a fitted effect of over 60% in size; further: potency means the concentration at half of the fitted maximal effect
Summary of the method: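 Viability by ATP luminescence (CellTiter-Glo, 30 min RT) after 40 h compound treatment at 37 C/5% CO2, using 300 parental DNA repair-proficient DT40 cells per well.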

[12] = qHTS assay for identifying genotoxic compounds that show differential cytotoxicity against isogenic chicken DT40 cell lines with known DNA damage response pathways - Rad54/Ku70 mutant cell line (AID 743015); further: nearly all actives have a fitted effect of over 60% in size; further: potency means the concentration at half of the fitted maximal effect
[13] = qHTS assay to identify small molecule antagonists of the androgen receptor (AR) signaling pathway - cell viability counter screen (AID 743033; further: nearly all actives have a fitted effect of over 45% in size)
[14] = molecular target: Androgen receptor (Homo sapiens) (UniProt P10275); test: qHTS assay to identify small molecule agonists of the androgen receptor (AR) signaling pathway (AID 743036; active means well fitted activation curve with a large enough effect in the signal ratio in the repeat runs, with a control signal flat, not every such curve was filed as active; inconclusive means weak or mixed curves, or effect the other way; inactive means no such curve, though single readings can be large or run the other way; the % refers to the signal ratio)
Sequence of Androgen receptor (Homo sapiens) (P10275 whole entry, looked up): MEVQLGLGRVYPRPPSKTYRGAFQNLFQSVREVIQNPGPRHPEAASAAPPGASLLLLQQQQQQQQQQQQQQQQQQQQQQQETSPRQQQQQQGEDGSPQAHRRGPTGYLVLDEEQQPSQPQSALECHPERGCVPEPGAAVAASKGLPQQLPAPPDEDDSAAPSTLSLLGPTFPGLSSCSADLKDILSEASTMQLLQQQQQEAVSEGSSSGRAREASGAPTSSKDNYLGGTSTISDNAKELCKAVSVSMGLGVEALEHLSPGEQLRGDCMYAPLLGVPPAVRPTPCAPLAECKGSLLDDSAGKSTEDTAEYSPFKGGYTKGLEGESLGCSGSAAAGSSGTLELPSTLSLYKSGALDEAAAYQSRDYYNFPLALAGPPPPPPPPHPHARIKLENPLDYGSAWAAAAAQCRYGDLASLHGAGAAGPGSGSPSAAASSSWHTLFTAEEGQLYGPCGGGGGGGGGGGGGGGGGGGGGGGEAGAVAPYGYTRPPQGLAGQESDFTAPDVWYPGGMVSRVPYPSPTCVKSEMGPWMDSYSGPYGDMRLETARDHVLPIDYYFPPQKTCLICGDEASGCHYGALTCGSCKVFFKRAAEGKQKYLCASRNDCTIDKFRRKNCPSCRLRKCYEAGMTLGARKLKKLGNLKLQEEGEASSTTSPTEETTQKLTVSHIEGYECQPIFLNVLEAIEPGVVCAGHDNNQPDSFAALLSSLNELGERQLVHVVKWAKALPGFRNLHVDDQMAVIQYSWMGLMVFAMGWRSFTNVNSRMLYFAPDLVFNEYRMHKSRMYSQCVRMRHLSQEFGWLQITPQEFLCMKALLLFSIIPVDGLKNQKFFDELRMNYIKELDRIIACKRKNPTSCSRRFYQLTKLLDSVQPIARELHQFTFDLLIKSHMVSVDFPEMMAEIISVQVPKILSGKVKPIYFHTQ
Summary of the method: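 Cell-based FRET reporter assay: HEK293 line with a UAS-beta-lactamase construct, compounds added in DMSO, 16 h exposure at 37C, then 2 h substrate step at room temperature and fluorescence intensity read.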

[15] = molecular target: Androgen receptor (Homo sapiens) (UniProt P10275); test: qHTS assay to identify small molecule agonists of the androgen receptor (AR) signaling pathway using the MDA cell line (AID 743040; further: nearly all actives have a fitted effect of over 20% in size; further: potency means the concentration at half of the fitted maximal effect)
Summary of the method: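 Agonist activity is measured as luciferase luminescence in human MDA-kb2 cells whose MMTV reporter responds to both AR and GR. Compounds in DMSO incubate 16 h at 37C, 0% CO2, and ONE-Glo is read after 30 min.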

[16] = qHTS assay to identify small molecule antagonists of the androgen receptor (AR) signaling pathway using the MDA cell line - cell viability counter screen (AID 743041; further: nearly all actives have a fitted effect of over 45% in size)
Summary of the method: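 qHTS viability read-out; MDA-kb2 AR-luc; R1881-stimulated; 16 h exposure at 37C, 0% CO2; CellTiter-Fluor, 30 min; fluorescence intensity.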

[17] = molecular target: Androgen receptor (Homo sapiens) (UniProt P10275); test: qHTS assay to identify small molecule antagonists of the androgen receptor (AR) signaling pathway using the MDA cell line (AID 743042; further: nearly all actives have a fitted effect of over 55% in size; further: potency means the concentration at half of the fitted maximal effect)
Summary of the method: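 MDA-kb2 cells (human breast carcinoma, stably carrying an MMTV-luciferase reporter responsive to AR and GR) were plated at 3,000 cells/well and preincubated 5 hr at 37C, then given compound plus R1881 agonist for 16 h. ONE-Glo luminescence was read.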

[18] = qHTS assay for identifying genotoxic compounds that show differential cytotoxicity against isogenic chicken DT40 cell lines with known DNA damage response pathways - Rev3 mutant cell line (AID 743014); further: nearly all actives have a fitted effect of over 55% in size; further: potency means the concentration at half of the fitted maximal effect
[19] = molecular target: Androgen receptor (Homo sapiens) (UniProt P10275); test: qHTS assay to identify small molecule antagonists of the androgen receptor (AR) signaling pathway (AID 743035; active means well fitted inhibition curve with a large enough effect in the signal ratio in the repeat runs, not every such curve was filed as active; inconclusive means weak or mixed curves, or effect the other way; inactive means no such curve, though single readings can be large or run the other way; the % refers to the signal ratio)
Summary of the method: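 Antagonist mode: AR-bla HEK293 cells co-treated with test compounds and agonist R1881 for 16 h at 37C, 5% CO2. Beta-lactamase activity read as FRET fluorescence after 2 h room-temperature substrate loading.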

| SMILES | Potency [1] | Potency [2] | Potency [3] | Potency [4] | Potency [5] | outcome [6] | Potency [7] | outcome [8] | Potency [9] | Potency [10] | Potency [11] | Potency [12] | Potency [13] | Potency [14] | Potency [15] | Potency [16] | Potency [17] | Potency [18] | Potency [19] |
| --- | --- | --- | --- | --- | --- | --- | --- | --- | --- | --- | --- | --- | --- | --- | --- | --- | --- | --- | --- |
| Cc1cc(C)c(NC(=O)C[C@H](CC(=O)O)c2cccc3ccccc23)c(C(=O)N2CCC3(CCCC3)CC2)c1 | inactive | inactive | inactive | inactive | inactive | inactive | inactive | inactive | inactive | inactive | inactive | inactive | inactive | inactive | inactive | inactive | inactive |  |  |
| CC[C@H](C)[C@@H]1NC(=O)[C@H](Cc2ccc(O)cc2)NC(=O)[C@@H](N)CSSC[C@@H](C(=O)N2CCC[C@H]2C(=O)N[C@@H](CC(C)C)C(=O)NCC(N)=O)NC(=O)[C@H](CC(N)=O)NC(=O)[C@H](CCC(N)=O)NC1=O | inactive | inactive | inactive | inactive | inactive | inactive | inactive | inactive | inactive | inactive | inactive | inactive |  |  |  | inactive |  |  |  |
| CC(C)NCC(O)COc1ccccc1-n1cccc1 (centres undefined) | inactive | inactive | inactive | inactive | inactive | inactive | inactive | inactive | inactive | inactive |  | inactive | inactive |  |  | inactive |  | inactive |  |
| COc1cc(NCCCC(C)N)c2ncccc2c1 (centres undefined) | inactive | inactive | inactive | inactive | inactive | inactive | inactive | inactive | inactive | inactive | 29.8 µM (active) | 21.1 µM (active) | inactive |  | inactive | inactive | inactive |  |  |
| Cc1c(N)nc(C(CC(N)=O)NCC(N)C(N)=O)nc1C(=O)NC(C(=O)NC(C)C(O)C(C)C(=O)NC(C(=O)NCCc1nc(-c2nc(C(=O)NCCCN[C@@H](C)c3ccccc3)cs2)cs1)C(C)O)C(O[C@@H]1O[C@@H](CO)[C@@H](O)[C@H](O)[C@@H]1O[C@H]1O[C@H](CO)[C@@H](O)[C@H](OC(N)=O)[C@@H]1O)c1cnc[nH]1 (some centres undefined) | inactive | inactive | inactive | inactive | inactive | inactive | inactive | inactive | inactive | inactive | 1.19 µM (active) | 0.0531 µM (active) | inactive |  |  | inactive |  |  |  |
| CC(CN1c2ccccc2Sc2cccnc21)N(C)C (centres undefined) | inactive | inactive | inactive | inactive | inactive | inactive | inactive | inactive | inactive | inactive | 29.8 µM (active) |  | inactive |  |  | inactive |  | inactive |  |
| OCCO[C@@H]1[C@@H](O)[C@H](O)[C@@H](CO)O[C@@H]1O | inactive | inactive | inactive | inactive | inactive | inactive | inactive | inactive | 13.4 µM [inconclusive] (active) | inactive | inactive | inactive |  |  |  | inactive |  |  |  |
| c1ccc2c(c1)Sc1ccccc1N2CCN1CCCC1 | inactive | inactive | inactive | inactive | inactive | inactive | inactive | inactive | inactive | inactive | 10.6 µM (active) | 16.8 µM (active) | inactive |  |  | inactive |  |  |  |
| C[C@@H]1C[C@H]2[C@@H]3CCC4=CC(=O)C=C[C@]4(C)[C@@]3(F)[C@@H](O)C[C@]2(C)[C@@]1(O)C(=O)COC(=O)c1cccc(S(=O)(=O)O)c1 | inactive | inactive | inactive | inactive | inactive | inactive | inactive | inactive | 0.338 µM [inconclusive] (active) | inactive | inactive | inactive | inactive |  | 0.0841 µM (active) | inactive | inactive |  |  |
| Cc1cccc(C)c1N(CCCc1cccnc1)C(=O)C(C)N (centres undefined) | inactive | inactive | inactive | inactive | inactive | inactive | inactive | inactive | inactive | inactive |  | inactive | inactive | inactive | inactive | inactive | inactive | inactive | inactive |
| O=S(=O)(O)c1cc(O)c2c(N=Nc3ccc(Nc4ccccc4)c4c(S(=O)(=O)O)cccc34)cc(S(=O)(=O)O)cc2c1 | inactive | inactive | inactive | inactive | inactive | inactive | inactive | inactive | inactive | inactive |  | 13.3 µM (active) | inactive | inactive | inactive |  | 16.8 µM (active) | 11.9 µM (active) | inactive |
| CN[C@@H]1[C@H](O[C@H]2[C@H](O[C@H]3[C@H](O)[C@@H](O)[C@H](N=C(N)N)[C@@H](O)[C@@H]3N=C(N)N)O[C@@H](C)[C@]2(O)C=O)O[C@@H](CO)[C@H](O)[C@H]1O | inactive | inactive | inactive | inactive | inactive | inactive | inactive | inactive | inactive | inactive | inactive | inactive | inactive |  |  | inactive |  |  |  |
| Cc1ccccc1CNc1ncnc2c1ncn2[C@@H]1O[C@H](CO)[C@@H](O)[C@H]1O | inactive | inactive | inactive | inactive | inactive | inactive | inactive | inactive | inactive | inactive | 16.8 µM (active) |  | inactive |  |  | inactive |  | 21.1 µM (active) |  |

Reference: PubChem BioAssay (Tox21)
